PubChem BioAssay AID828 (The Scripps Research Institute Molecular Screening Center, 2007)
The campaign covered roughly 140,000 compounds. About 550 (0.39%) were called active. Rule as the data show it: active = inhibition above about 27%; inactive = the rest. The sample as a whole holds a higher share of actives than the screen did.

The compounds below were run against Galanin receptor type 2 (Homo sapiens) (UniProt O43603) (assay: blockers of human galanin receptor 2 – cell-based, primary screen (AID 828;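 also: cells stimulated with galanin 1-16 at roughly its EC80; 0% = agonist challenge control and 100% = basal control without agonist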)). Settings: GALR2-expressing cells, antagonist mode; at 4 µM; hits give high values.
Chain of Galanin receptor type 2 (Homo sapiens) (O43603 whole entry, looked up): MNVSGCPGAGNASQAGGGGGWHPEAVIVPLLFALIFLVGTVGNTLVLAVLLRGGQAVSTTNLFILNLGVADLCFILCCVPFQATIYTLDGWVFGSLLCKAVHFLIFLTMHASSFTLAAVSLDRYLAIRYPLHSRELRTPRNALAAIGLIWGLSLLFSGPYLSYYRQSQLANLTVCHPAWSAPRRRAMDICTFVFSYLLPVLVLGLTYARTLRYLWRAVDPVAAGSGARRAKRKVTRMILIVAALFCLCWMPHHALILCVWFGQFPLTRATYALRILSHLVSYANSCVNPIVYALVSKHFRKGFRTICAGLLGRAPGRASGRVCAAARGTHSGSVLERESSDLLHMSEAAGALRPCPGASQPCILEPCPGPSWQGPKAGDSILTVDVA

SMILES	inhibition
O=C(NC(Nc1nc2ccc([N+](=O)[O-])cc2s1)(C(F)(F)F)C(F)(F)F)c1ccccc1	88.7% (active)
c1ccc(-c2nnc(SCc3nc4ccccc4[nH]3)o2)cc1	27.2% (active)
COc1ccc(C2COC(=O)C2=N)c(NC(=O)c2ccccc2)c1 (stereo not given)	-8.91% (inactive)
Clc1ccc(-c2nnc(SCc3nc4ccccc4s3)o2)cc1	12% (inactive)
O=C1Nc2ccccc2C12Nc1ccccc1S2 (stereo not given)	6.08% (inactive)
Cc1ccc(CC2S/C(=C(/C#N)C(=O)N3CCOCC3)N(c3ccccc3)C2=O)cc1 (stereo not given)	-9.98% (inactive)
c1ccc(-c2cc3c(NCC4COc5ccccc5O4)ncnc3s2)cc1 (stereo not given)	-0.87% (inactive)
CC(=O)c1c(C)[nH]c(C(=O)NCc2ccc(C)cc2)c1C	-10.3% (inactive)
Cc1cccc(N2CCN(C(=O)c3ccccc3NC(=O)C3CCCCC3C(=O)O)CC2)c1 (stereo not given)	0.78% (inactive)
C/C(CC1CC(C)(C)OC1=O)=N/Nc1nc(-c2ccccc2)cs1 (stereo not given)	7.6% (inactive)
Cc1ccc(F)cc1NC(=O)Cc1nn(C)c(=O)c2ccccc12	39.3% (active)
O=C(COC(=O)C1CC2C=CC1C2)Nc1ccccc1 (stereo not given)	-0.08% (inactive)
CC(C)OCCCNc1ncnc2c1[nH]c1ccc(F)cc12	35.1% (active)
O=C(NCCOCc1ccc(Cl)cc1)c1ncn[nH]1	6.29% (inactive)
CC(C)COP(=O)(c1ccc(N(C)C)cc1)C(Nc1ccccc1)c1cccnc1 (stereo not given)	3.84% (inactive)
CC(C)(C)c1ccc(C(=O)CSc2ncn[nH]2)cc1	4.68% (inactive)
CN(c1nc2ccccc2n2c(-c3ccco3)nnc12)S(=O)(=O)c1ccccc1	3% (inactive)
CCCCCCCCCOC1OC(CO)C(O)C(O)C1NC(C)=O (stereo not given)	-2.61% (inactive)
O=C(Oc1cccc(N2C(=O)C3C4c5ccccc5C(c5ccccc54)C3C2=O)c1)c1ccco1 (stereo not given)	1.71% (inactive)
CCCCc1ccc(NC(=S)N2CCCC(CO)C2)cc1 (stereo not given)	-8.34% (inactive)

SMILES	inhibition
NS(=O)(=O)c1ccc(CCNC(=S)Nc2ccc(S(N)(=O)=O)cc2)cc1	5.94% (inactive)
C=CCNC(=O)/C(=C\c1cccc([N+](=O)[O-])c1)NC(=O)c1ccccc1	3.63% (inactive)
COc1ccc(C(C(=O)NC2CCCCC2)N(C(=O)CCl)c2ccccc2Cl)cc1 (stereo not given)	3.18% (inactive)
COc1ccc(C2CC(c3cccs3)=NN2C(=O)COC(=O)c2cc3ccccc3cc2O)cc1OC (stereo not given)	12.7% (inactive)
CC(=O)Nc1ccc(S(=O)(=O)NC(C)C(=O)OCC(=O)NC2CCCC2)cc1 (stereo not given)	11.3% (inactive)
O=C(CC1SC(=Nc2ccccc2)N(Cc2ccccn2)C1=O)Nc1cccc(Cl)c1 (stereo not given)	-2.96% (inactive)
O=C(CN1CCc2ccccc21)NC(c1ccccc1)c1ccccc1	-11.2% (inactive)
O=C(CNC(=O)c1ccc(-c2ccccc2)cc1)OCc1ccc(Cl)cc1	9.65% (inactive)
CCOc1ccc(NC(=O)Nc2cc(C)ccc2OC)cc1	1.77% (inactive)
Clc1ccccc1SCc1nc2ccccc2[nH]1	7.26% (inactive)
COc1ccc(NS(=O)(=O)c2ccc(NC(=S)NC(=O)/C=C/c3ccc(C)cc3)cc2)nn1	7.84% (inactive)
Fc1ccc2[nH]c3c(N4CCN(Cc5ccc6c(c5)OCO6)CC4)ncnc3c2c1	44.8% (active)
Cc1cccc(-n2c(C)cc(/C=N/NC(N)=S)c2C)c1	-7.75% (inactive)
Cc1ccc(-c2nc3ccccc3[nH]2)cc1N	4.32% (inactive)
CC(=O)NC1C(Oc2ccc(C)cc2)OC2COC(c3ccco3)OC2C1O (stereo not given)	11.3% (inactive)
Cc1nn(Cc2ccc(Cl)cc2)c(Cl)c1/C=N/NC(=O)c1cccnc1	10.9% (inactive)
O=C(CC1NCCNC1=O)Nc1cc(Cl)cc(Cl)c1 (stereo not given)	-4.41% (inactive)
CCOc1ccc(S(=O)(=O)N(CC(=O)NCC(F)(F)F)Cc2ccco2)cc1	-7% (inactive)
COc1ccc(C2NC(=S)NC3=C2CCc2ccccc23)cc1OC (stereo not given)	-4.17% (inactive)
CSCCC(Nc1ccc(S(=O)(=O)N2CCOCC2)cc1[N+](=O)[O-])C(=O)OCC(=O)N(C(C)C)C(C)C (stereo not given)	0.86% (inactive)
